The list is not random: actives were taken first. Their share in the collection is about 0.74%.
p-CIP stab down = p/CIP protein destabilization. F442A p/CIP-EGFP cells, EGFP fluorescence, 16 h. decrease of EGFP signal, % at 10 µM. hit rate 0.01% among 290,000. AID 1984;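 active means EGFP signal decrease of at least 30% at 10 µM or well 3 SD below plate mean, unless failing retest; inactive means the rest, including hits failing retest or dose response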
Tb hexokinase = blocks Trypanosoma brucei hexokinase 1 activity. recombinant TbHK1, G6PDH-coupled NADH A340. hit rate 0.11% among 220,000. inhibition, % at 10 µM;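 active means inhibition of 50% or more in the single-dose primary screen; inactive means inhibition below 50%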
Furin inh = inhibitors of human furin | P09958 | purified furin, fluorogenic substrate cleavage | inhibition, % at 20 µM or 30 µM | hit rate 0.061% among 220,000 | AID 463115; in the data active means inhibition above about 25%
DTT redox prof = compounds producing H2O2 with reducing agent – biochemical, NIH compound library profiling, artefact control for MLSCN library redox annotation, primary screen. DTT-dependent redox cycling H2O2, phenol red/HRP absorbance; 100% = 100 µM peroxide control, 0% = buffer. activation, % at 10 µM. hit rate 0.03% among 200,000. AID 878;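 active means activation of at least 50% relative to the plate's high and low controls in the primary single-dose screen; inactive means activation below 50%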;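 further: compound incubated with DTT at 0.8 mM final as the reducing agent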
p97 inhibitor = human p97 ATPase inhibition. hit rate 0.42% among 220,000. AID 1481. recombinant p97 ATPase, Kinase-Glo ATP luminescence, 3 h. inhibition, % at 8 µM; in the data active means inhibition above about 15%
HMGR II inh = blocks class II HMG-CoA reductase of Enterococcus faecalis; hit rate 0.41% among 190,000; purified E. faecalis HMGR, NADPH absorbance 340 nm kinetic; inhibition, % at 10 µM;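 active means inhibition above a set limit, the median over all tested compounds plus 3 SD, cut at about 9.5% in these data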;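 further: enzyme runs in reverse so mevalonate oxidation gives rising NADPH absorbance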
Numbers stand for hits; . = inactive; / = no result shown.

SMILES | p-CIP stab down | Tb hexokinase | Furin inh | DTT redox prof | p97 inhibitor | HMGR II inh
Cn1cccc1/C=C1\SC(=Nc2ccccc2)NC1=O | . | . | . | / | . | /
COc1ccc(N2C(=O)CS/C2=C\[N+](=O)[O-])cc1 | . | . | . | . | . | 15.0
CCOC(=O)c1sc2nc(CSc3ccccc3)nc(N3CCC(C(N)=O)CC3)c2c1C | 40.0 | . | . | . | . | .
Cc1ccc(C2C3=C(CCCC3=O)Nc3c2c(C)nn3-c2ccccn2)o1 (stereo not drawn) | . | . | . | . | . | .
O=S(=O)(N/N=C/c1ccc2c(c1)OCO2)c1ccc(Br)cc1 | . | / | / | / | / | /
COc1cc(C(=O)Nc2ccc(-c3nnc(-c4ccco4)o3)cc2)cc(OC)c1OC | . | . | 29.7 | . | . | .
O=C(CCNS(=O)(=O)c1ccc(Br)cc1)NCc1ccc(Cl)cc1 | . | / | / | / | / | /
COc1ccccc1NC(=O)C1=C(C)NC(=O)NC1c1ccccc1[N+](=O)[O-] (stereo not drawn) | . | . | . | . | . | 10.6
COc1ccc(-n2nc3c(c2NC(=O)C2CC(=O)N(c4ccccc4)C2)CS(=O)(=O)C3)cc1 (stereo not drawn) | . | / | / | / | / | /
CC(C)=C1C(=O)NN(c2ccc(F)c(Cl)c2)C1=O | . | . | . | . | 20.4 | .
O=C(Nc1ccc(N2CCN(C(=O)c3cccs3)CC2)c(Cl)c1)c1cccnc1 | . | . | . | . | . | 11.0
Cc1ccccc1-n1c(SCC(=O)Nc2ccccc2)nc2nc3c(cc2c1=O)CCCC3 | . | . | . | . | . | 12.6
CCC(C)(C)NC(=O)C(c1ccc(O)cc1)N(CCOC)C(=O)CCC(=O)Nc1nccs1 (stereo not drawn) | . | . | . | / | . | /
Cc1ccc(Cl)cc1N=C(N)N=C(N)N | . | . | . | . | . | 14.9
COn1c(C)c(C)c2c3nonc3ccc21 | . | . | . | / | 18.8 | /
COc1ccc(NC(=O)C2C(c3ccccc3)C2(Cl)Cl)cc1 (stereo not drawn) | . | . | . | / | . | /
COc1ccc2cc(C(c3nnnn3C3CCCCC3)N3CCCCCC3)c3nnnn3c2c1 (stereo not drawn) | / | . | . | . | . | /
O=C(COc1ccc([N+](=O)[O-])cc1)Nc1cccc2nsnc12 | . | / | / | / | / | /
COc1ccc(NC(=O)CCNC(=O)c2ccco2)c(OC)c1 | . | / | / | / | / | /
CN(C)c1ccc(/C=C2\C(=O)N(c3ccc([N+](=O)[O-])cc3)N=C2N2CCOCC2)cc1 | / | . | . | . | 23.3 | /
O=C(CSc1ccccc1)N1CCN(c2ccccn2)CC1 | . | . | . | . | . | .
CCOC(=O)c1c(C)[nH]c(C)c1C(=O)CSc1nncs1 | . | . | . | . | . | 10.4
O=C(C1CC1)N1CCCC(c2ccc(Cl)cc2)=N1 | . | . | . | . | . | 10.0
CC(C)CNC(=O)CSc1ccc(Cl)cc1 | . | . | . | . | . | 37
CC(NC(=O)C(C)N1CCN(Cc2ccccc2)CC1)c1ccc(F)cc1 (stereo not drawn) | . | / | / | / | / | /
SMILES | p-CIP stab down | Tb hexokinase | Furin inh | DTT redox prof | p97 inhibitor | HMGR II inh
Cn1cc(Cl)c(/C(N)=N/OC(=O)c2ccccc2C(F)(F)F)n1 | . | / | / | / | / | /
COc1cc(/C=N/NC(=O)COc2c(C)cc([N+](=O)[O-])cc2C)ccc1OC(=O)c1ccccc1 | . | . | . | . | . | 11.2
O=C(NC1CCCC1)C(c1ccncc1)N(C(=O)Cc1cccs1)c1ccccc1 (stereo not drawn) | . | . | . | . | . | 10.4
NC(N)=NC(N)=Nc1cccc(Cl)c1 | . | . | . | / | / | /
Cc1ccc(/C=C2\SC(=S)N(/N=C/c3cc([N+](=O)[O-])ccc3O)C2=O)o1 | . | . | . | . | 20.9 | .
COc1cc2cccc(OC)c(=O)c2c(O)c1OC | . | . | . | . | . | .
Cc1cc2cccc(C)c2nc1SCC(=O)NNC(=O)c1ccco1 | . | . | . | . | . | 13.9
Cc1c(CC(=O)N[C@@H](C)C(=O)O)c(=O)oc2cc3oc4c(c3cc12)CCCC4 | . | / | / | / | / | /
COc1ccc(-n2c(C)cc(C3=NNC(=NC4CC4)SC3)c2C)cc1 | . | . | . | . | 21.6 | .
CC1CCN(CCCNc2cc(NCCO)c([N+](=O)[O-])c3nonc23)CC1 | . | / | / | / | / | /
COc1ccc(S(=O)(=O)Nc2cc(Sc3ncn[nH]3)c(O)c3ccccc23)cc1 | . | . | . | . | 30.9 | .
